Reference: PubChem BioAssay AID588405 (Sanford-Burnham Center for Chemical Genomics, 2011)
About 6,200 (1.7%) of roughly 360,000 compounds were called active. This is one part of a sample in which actives are shown more often than they occur. Unmarked numbers belong to inactive results.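 The calls were made as follows: active = inhibition of at least 50% at 20 µM; inactive = the rest.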

Test: Peg3 promoter-driven luciferase inhibitors, primary screen, cell-based, HeLa, luciferase luminescence (AID 588405)
Settings: HeLa PEG-Prom luciferase reporter, overnight, at 20 µM, hits give high values

Row | Compound | inhibition
1 | CCN1CCN(CCNC(=O)c2ccc(/C=C3/Sc4ccccc4N(Cc4cccc(C)c4)C3=O)cc2)CC1 | 103% (active)
2 | COc1cccc(CNC(=O)Cc2csc(Nc3nc(=S)[nH]c4ccccc34)n2)c1 | 29.3%
3 | CCC(C)(C)NC(=O)C(c1cccn1C)N(Cc1ccc(C)cc1)C(=O)Cn1nnc2ccccc21 (stereo not drawn) | 5.59%
4 | Cc1[nH]c(=O)c(C(=O)/C=C/c2ccccc2)c2c1CCCC2 | 102% (active)
5 | O=C(O)C(=Cc1ccc([N+](=O)[O-])cc1)CCc1ccccc1 | -9.17%
6 | CCc1nc2c(OCC(=O)C(C)(C)C)cccn2c1N(C)C(=O)c1ccccc1F | -3.25%
7 | C/C(=N\Nc1nc(Nc2ccccc2)nc(N2CCOCC2)n1)c1cccs1 | 7.28%
8 | COc1ccc2sc(-c3ccccc3OC)c(-c3ccc(OCCN4CCCC4)cc3)c2c1 | 34.9%
9 | CNc1cncc(-c2ccc(NS(C)(=O)=O)cc2)n1 | 21.2%
10 | CC(NC(=O)C(C)(C)C)C(c1cccs1)N1CCN(Cc2ccccc2)CC1 (stereo not drawn) | 3.48%
11 | O=C1NC[C@@H](c2ccccc2)OC(=O)[C@H](Cc2ccc(F)cc2)CC/C=C/C[C@H]1CC(=O)N(CCO)Cc1ccccc1 | 54.9% (active)
12 | COc1ccc(-c2[nH]ncc2CN(C)Cc2cccnc2)c(F)c1 | 9.62%
13 | c1ccc2c(CCN3CCNC[C@H]3Cc3cccc4ccccc34)cccc2c1 | -8.29%
14 | Cc1ccc(Cn2c(C)c(C(=O)NCc3ccccc3C(F)(F)F)sc2=O)cc1 | 18.5%
15 | Nc1ncnc2c1ncn2[C@@H]1O[C@H](C(=O)N2CCCN(Cc3ccccc3F)CC2)[C@@H](O)[C@H]1O | 3.41%
16 | CCC1CCCCN1CCCNC(=O)c1cc2c(Cl)nc3ccccc3c2s1 (stereo not drawn) | 100% (active)
17 | CC(C)[C@@H]1NC(=O)c2cc([N+](=O)[O-])cc(I)c2NCCC[C@@H](C(=O)NC(CC(=O)O)C(N)=O)NC(=O)[C@H](CO)NC1=O (stereo partly drawn) | 95.8% (active)
18 | C#Cc1ccc(NC(=O)C2(C)CCN2C(=O)Cc2ccc(-c3ccccc3)cc2)cc1 (stereo not drawn) | 20.8%
19 | CCn1c(CC(=O)Nc2ccc(C)cc2)nnc1SCC(=O)Nc1nc(C)cs1 | -10.4%
20 | CN(CCO)C(=O)c1nc[nH]c1C(=O)N(C)Cc1ccccc1 | -1.65%
21 | CC(=O)Nc1cc(-c2ccccc2F)cn2c(-c3cccc(C(F)(F)F)c3)cnc12 | 25%
22 | Cc1ccccc1NC(=S)N(CCCN1CCOCC1)Cc1cccs1 | -3.16%

Row | Compound | inhibition
23 | Cc1ccc(C(=O)O/N=C(\N)c2ccccn2)cc1Cl | 62.4% (active)
24 | CC(=O)Nc1ccc(Nc2c3ccccc3nc3ccccc23)cc1 | 106% (active)
25 | COc1ccc(CN(C)C(=O)Cc2c[nH]c3ccccc23)c(OC)c1OC | 13.2%
26 | CC(C)(C)CC(C)(C)NCC(O)COCCOc1ccc(Br)cc1 (stereo not drawn) | 103% (active)
27 | COc1ccc(-c2cc(C(=O)n3cnc4ccccc43)c3ccccc3n2)cc1 | -64%
28 | Cc1cccc(/C(N)=N/OC(=O)c2ccccc2Cl)c1 | -145%
29 | CSc1ccc(CN2CCC2(C)C(=O)Nc2ccc(C)c(O)c2)cc1 (stereo not drawn) | -4.73%
30 | COc1ccc(-c2oc3ncn(Cc4ccco4)c(=N)c3c2-c2ccc(OC)cc2)cc1 | 9.27%
31 | CC1(C(=O)Nc2cccc3cccnc23)CCN1C(=O)CCC1CCCC1 (stereo not drawn) | 10.3%
32 | Cc1cc(C)c2c(Cn3ccnc3)cc(=O)oc2c1 | 18.3%
33 | CC1(C(=O)Nc2cccc3c2CCCC3)CCN1C(=O)CCc1ccc(Cl)cc1Cl (stereo not drawn) | 36.2%
34 | O=C(NC1CCCC1)C1CCN(C(=O)Nc2cccc(Cl)c2)CC1 | 17%
35 | Cn1c(=O)[nH]c(=O)c2c1nc(N1CCN(C(c3ccccc3)c3ccccc3)CC1)n2CCO | 74.6% (active)
36 | CC(Sc1nnc(C2CC2)n1C1CC1)C(=O)Nc1ccc(C(N)=O)cc1 (stereo not drawn) | 0.86%
37 | CCCc1ccc(C(=O)COC(=O)CN2C(=O)NC3(CCCCC3C)C2=O)cc1 (stereo not drawn) | -7.49%
38 | OC[C@@H]1CN(C2CCCC2)C[C@H](n2cnc3c(NC4CCC4)ncnc32)O1 | 4.02%
39 | CSc1nc(N)c(C#N)c(-c2ccccc2Cl)c1C#N | 53.6% (active)
40 | CCCOc1ccc(F)cc1-c1cc(C(=O)Nc2ccc(F)c(Cl)c2)[nH]n1 | 25.8%
41 | CSCCC(c1nnnn1Cc1ccccc1)N1CCN(C/C=C/c2ccccc2)CC1 (stereo not drawn) | 11.4%
42 | COC(=O)c1ccc2nc(-c3ccc(OC)c(OC)c3)c(Cc3ccccc3)n2c1 | -21.6%
43 | C/C(CC1CC(C)(C)OC1=O)=N/Nc1nc(-c2ccccc2)cs1 (stereo not drawn) | -108%
44 | COc1cc(NS(=O)(=O)c2ccc3ccccc3c2)c2ncccc2c1 | 54.5% (active)

Row | Compound | inhibition
45 | CCCC[C@@H]1CN=C(N)N1CCCC | 6.54%
46 | COC(=O)c1ccc(/C=C2/C(=O)Oc3ccccc32)cc1 | 11.1%
47 | COc1ccc(C2=NN(C(=O)CCC(=O)O)C(c3cccs3)C2)cc1OC (stereo not drawn) | 9.5%
48 | CCOc1cc(-c2conc2N)cc(OCC)c1OCC | 10.1%
49 | COc1ccc(S(=O)(=O)N2CCCCCC2)cc1C(=O)N(C)Cc1cccc(OC)c1OC | 5.19%
50 | CCC(=O)c1ccc(OC(=O)/C=C/c2cc(OC)c(OC)c(OC)c2)cc1 | 3.36%
51 | Clc1ccc(-c2cc(-c3ccccn3)on2)c(Cl)c1 | -90.8%
52 | COc1ccc(C2=Nc3ccccc3NC(=O)C2N(C(=O)c2cc3ccccc3[nH]2)c2ccccc2)cc1 (stereo not drawn) | -169%
53 | CCOC(=O)c1ccc(-c2ccc3ncnc(N(C)Cc4sccc4C)c3c2)o1 | 31.1%
54 | Brc1ccc(Nc2c3c(nc4ncnn24)CCC3)cc1 | 22.3%
55 | CCc1nc2c(OCC(N)=O)cccn2c1N(C)C(=O)c1ccc(OC)cc1 | -3.72%
56 | Cc1cccc(CS(=O)(=O)c2ncc(Cl)c(C(=O)Nc3ccc(F)cc3)n2)c1 | 108% (active)
57 | COc1cc(OC)nc(N/N=C(\c2ccccc2)c2ccncc2)n1 | -16.6%
58 | O=C(CSc1nc(=O)n2ccccc2n1)Nc1ccc2c(c1)OCCO2 | -14.4%
59 | COc1ccc(S(=O)(=O)N2CCCCC2c2cc(C(=O)NCc3ccc(F)cc3)no2)cc1 (stereo not drawn) | 15.3%
60 | CCOC(=O)Nc1ccc2c(c1)N(C(=O)CN1CCN3CCCC3C1)c1ccccc1CC2 (stereo not drawn) | 0.5%
61 | O=S1(=O)C[C@@H](N2CCN(CCO)CC2)[C@H](COCc2ccccc2)N1 | -0.57%
62 | COc1ccc(CCNC(=O)c2ccc(CS(=O)(=O)c3ccc(Br)cc3)o2)cc1OC | 32.6%
63 | CC(C)NC(=O)C1(C)CCCCN1Cc1cccc(C(F)(F)F)c1 (stereo not drawn) | -13.2%
64 | O=[N+]([O-])/C(N=Nc1ccccc1)=N\Nc1ccccc1 | -2.71%
65 | CCN(CC)CCN(C(=O)c1cc(Cl)sc1Cl)c1nc2cc3c(cc2s1)OCO3 | -57.9%
66 | CCOc1ccc(CCN2C(=S)N([C@@H](CC(C)C)CN3CCC[C@@H]3CN3C(=S)NC[C@@H]3Cc3ccc(O)cc3)C[C@@H]2CC(C)C)cc1 | 14.2%

Row | Compound | inhibition
67 | COc1ccc(N(C)C(=O)CCS(=O)(=O)c2cccc3nsnc23)cc1 | -4.4%
68 | O=C1c2ccccc2C2=Nc3ccccc3SC(c3ccccc3F)C12 (stereo not drawn) | 50.8% (active)
69 | COC(=O)Cc1[nH]n(-c2nc3ccccc3s2)c(=O)c1C(C)=Nc1ccc(OC)cc1 | 89.1% (active)
70 | CN(C)S(=O)(=O)c1cccc(C(=O)OCC(=O)N2CCCC2=O)c1 | -2.53%
71 | COc1ccc(S(=O)(=O)N2C[C@H]3CON(C)[C@H]3C[C@H]2c2cccc(Br)c2)cc1 | 6.82%
72 | CNc1cc(-c2c(OC)cccc2OC)ncn1 | -4.17%
73 | CCCN1CCN(C(=O)Cn2ncc3ccccc32)CC1 | 6.83%
74 | COc1ccc(C(c2nnnn2C2CCCC2)N2CCN(C/C=C/c3ccccc3)CC2)cc1 (stereo not drawn) | -2%
75 | O=C(/C=C/c1ccc(Cl)c([N+](=O)[O-])c1)c1cccnc1 | 105% (active)
76 | CCOC(=O)/C(=C\c1ccc([N+](=O)[O-])cc1)C(=O)c1cc(C(C)=O)c(Nc2ccccc2)s1 | 106% (active)
77 | C/C(=N/Nc1nc(-c2ccccc2)c(CC(=O)O)s1)c1ccccc1 | -245%
78 | CCc1ccc(/C=N/NC(=O)c2ccc(OC3CCCC3)cc2)s1 | 14.5%
79 | CCOc1ccc(-n2c(SCC(=O)NC3CCS(=O)(=O)C3)nnc2-c2cccnc2)cc1 (stereo not drawn) | -3.16%
80 | CC1C(=O)N(Cc2ccccc2)c2ccccc2N1C(=O)c1ccccc1 (stereo not drawn) | 21.3%
81 | O=C1Nc2cc(C(=O)N3CCC(N4CCCCC4)CC3)ccc2S/C1=C\c1ccccc1 | 90.7% (active)
82 | O=C(C1CCN(c2nnc(-n3cccc3)s2)CC1)N1CCc2ccccc2C1 | 14.8%
83 | Cc1nnc(NC(=O)C(c2ccccc2)c2ccccc2)s1 | -0.94%
84 | CC(=O)Nc1ccc(Nc2c([N+](=O)[O-])cc(S(C)(=O)=O)cc2[N+](=O)[O-])cc1 | 3.04%
85 | COc1ccccc1C(=O)COC(=O)COc1ccc(C#N)cc1 | 10.1%
86 | CCc1ccc(C2N3CC4([N+](=O)[O-])CN2CC([N+](=O)[O-])(C3)C4(C)C)cc1 (stereo not drawn) | 27.3%
87 | CSCCC(NS(=O)(=O)c1ccc2c(c1)oc(=O)n2C)C(=O)NC1CCCc2ccccc21 (stereo not drawn) | 3.82%
88 | COC(=O)C1=C(C)N(C(C)c2ccccc2)C(=O)/C1=C\c1ccco1 (stereo not drawn) | 12.2%
